# Assay results from PMC4336329 (PLoS ONE, 2015).
# Out of some 310,000 compounds screened, about 14,000 (4.5%) showed an effect of 50% or more. The effect is printed as a negative number. Many of the other results were omitted from the sample, so strong results are more common in it than they were.
# Target: human ether-à-go-go-related gene (hERG) potassium channel (human, UniProt Q12809)
# Assay: primary screen, population patch clamp on CHO cells stably expressing hERG; higher = less effect of the substance
# 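Note: peak tail current of the secondary pulse compared with the same well before compound.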
# Chain of human ether-à-go-go-related gene (hERG) potassium channel (Q12809 whole entry, looked up): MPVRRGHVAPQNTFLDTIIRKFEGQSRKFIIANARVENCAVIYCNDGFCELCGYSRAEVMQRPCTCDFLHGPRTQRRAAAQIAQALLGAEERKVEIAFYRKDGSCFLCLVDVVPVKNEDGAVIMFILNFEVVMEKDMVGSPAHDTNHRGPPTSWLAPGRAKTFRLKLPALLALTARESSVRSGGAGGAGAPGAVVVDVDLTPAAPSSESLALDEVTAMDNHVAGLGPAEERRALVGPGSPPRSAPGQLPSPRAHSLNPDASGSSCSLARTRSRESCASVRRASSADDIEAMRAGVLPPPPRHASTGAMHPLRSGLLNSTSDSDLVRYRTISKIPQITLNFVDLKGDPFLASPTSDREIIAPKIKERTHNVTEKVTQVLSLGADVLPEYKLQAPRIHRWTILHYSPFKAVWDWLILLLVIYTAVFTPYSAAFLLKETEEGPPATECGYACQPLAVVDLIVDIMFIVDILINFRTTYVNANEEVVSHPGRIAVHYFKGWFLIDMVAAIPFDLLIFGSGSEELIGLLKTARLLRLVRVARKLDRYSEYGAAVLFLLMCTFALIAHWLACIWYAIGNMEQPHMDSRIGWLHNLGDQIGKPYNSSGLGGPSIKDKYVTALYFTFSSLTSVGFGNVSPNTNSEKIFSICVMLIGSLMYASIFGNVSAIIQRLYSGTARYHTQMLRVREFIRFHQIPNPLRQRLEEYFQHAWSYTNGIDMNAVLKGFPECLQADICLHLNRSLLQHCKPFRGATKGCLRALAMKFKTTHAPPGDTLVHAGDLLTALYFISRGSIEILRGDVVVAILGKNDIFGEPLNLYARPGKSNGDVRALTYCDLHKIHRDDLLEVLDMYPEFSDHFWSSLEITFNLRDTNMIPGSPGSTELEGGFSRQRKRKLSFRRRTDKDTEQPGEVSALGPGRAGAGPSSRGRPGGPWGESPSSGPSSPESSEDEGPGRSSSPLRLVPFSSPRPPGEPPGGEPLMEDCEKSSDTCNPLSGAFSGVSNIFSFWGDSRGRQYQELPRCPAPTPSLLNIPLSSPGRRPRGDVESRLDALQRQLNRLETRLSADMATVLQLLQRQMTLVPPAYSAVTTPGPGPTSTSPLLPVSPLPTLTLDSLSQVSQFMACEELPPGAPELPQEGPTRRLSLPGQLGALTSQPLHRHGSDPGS
row,Structure (SMILES),"hERG current change (%, negative = inhibition) at 10uM [%]"
1,Cc1cc(C)c2nc(NC(=O)c3ccc4c(=O)n5c(nc4c3)CCCCC5)sc2c1,13.9
2,C#CCNC(=O)C1=C[C@H](c2cn(C(C)=O)c3ccccc23)[C@@H](CCCO)[C@H](OCC)O1,-36.9
3,CCN1C(=O)CC(N2CCN(c3ccc(Cl)cc3)CC2)C1=O (centres unmarked),-14
4,O=C(O)C(=O)O.O=C(c1ccncc1)N1CCN(C2CCC(c3ccccc3)CC2)CC1 (centres unmarked),-63.4
5,Cc1ccc(NC(=S)N(CCCN2CCOCC2)Cc2ccco2)cc1,4.36
6,COCCN1Cc2cc3cc(C)ccc3nc2SC1=Nc1ccc(OC)cc1,7.73
7,CCc1nc2ccc(C(=O)NCCc3ccc(OC)c(OC)c3)cc2nc1CC,-0.0865
8,CC12CCC(C(=O)NCCN3CCCCC3)(CC1=O)C2(C)C (centres unmarked),-2.12
9,CCOC(=O)c1[nH]c(C)c(C(=O)N(C)C)c1C,4.87
10,COc1ccc(CNC(=O)c2ccc3c(=O)n(CCCN4CCCC4=O)c(=S)[nH]c3c2)cc1,19
11,CSc1ccc(C(=O)C2CCCN(C(=O)c3cc(C)n(C)n3)C2)cc1 (centres unmarked),-7.88
12,O=C(CC(c1ccccc1)c1ccccc1)NCC(O)c1ccc([N+](=O)[O-])cc1 (centres unmarked),-58.1
13,COc1cc2ccccc2cc1C(=O)N1CCCCC1,-0.827
14,COc1cc(Cl)c(C)cc1NC(=O)CSc1ccccc1,5.58
15,COc1ccc(S(=O)(=O)NC(C)(C)C)cc1-c1nnc2c3ccccc3c(C)nn12,-5.05
16,CC1CCN(c2ccccc2NC(=O)c2ccc([N+](=O)[O-])o2)CC1,25
17,O=C(OC(c1ccccc1)c1nccc2ccccc12)c1cccc([N+](=O)[O-])c1 (centres unmarked),8.01
18,Cc1cccn2c(=O)c3cc(C#N)c(=N)n(CCCN4CCOCC4)c3nc12,-80
19,CCOC(=O)c1nn(-c2ccccc2)c(=O)cc1OCC(=O)Nc1cc(C)ccc1OC,-44
20,CC(C)C(=O)NN(C(=O)c1ccccc1)c1ccccc1,20.4
21,COc1ccc(CC(=O)NNC(=O)COc2ccc(Cl)cc2C)cc1S(=O)(=O)N1CCOCC1,-36.1
22,COc1ccc(-n2c(NN)nc3sc4c(c3c2=O)CCCC4)cc1,-47.4

row,Structure (SMILES),"hERG current change (%, negative = inhibition) at 10uM [%]"
1,NC(=O)C(c1ccccc1)c1ncc(C(F)(F)F)cc1Cl (centres unmarked),4.88
2,O=C(CN1CCCN(S(=O)(=O)c2ccc(Br)s2)CC1)Nc1ccc(Cl)cc1,-28.7
3,COc1cc(/C=C(\C#N)C(=O)NCC2CCCO2)ccc1OCC(N)=O (centres unmarked),28.7
4,Cc1ccccc1NCc1ccccc1O.Cl,-0.966
5,Cc1[nH]c2ccccc2c1C(=O)C(C)OC(=O)c1ccc(Cl)nc1 (centres unmarked),-12.9
6,O=C(OCCN=C1NS(=O)(=O)c2ccccc21)c1ccncc1,-1.44
7,Cc1cc(NC(=O)C2CCCN(S(=O)(=O)c3c(C)noc3C)C2)n[nH]1 (centres unmarked),-16.1
8,COc1ccccc1NS(=O)(=O)c1ccc(Cl)cc1,-19.5
9,Cc1cc(C)cc(NC(=O)C2C3C=CC4(O3)C2C(=O)N(CCN2CCCCC2)C4C(=O)NC2CCCCC2)c1 (centres unmarked),-40.3
10,O=C(Nc1nc(-c2ccc(Cl)cc2Cl)cs1)c1ccc(OCC2CCCO2)cc1 (centres unmarked),6.82
11,CC(C)(C)C(=O)N1CCN(c2ncccc2C(F)(F)F)CC1,1.88
12,CCCOc1ccc(Cn2ccnc2)cc1[N+](=O)[O-],-52.3
13,COc1ccc(C(=O)Nc2ccccc2N2CCN(C(=O)c3ccccc3)CC2)cc1Br,-8.68
14,O=[N+]([O-])c1ccc(N=NN(CCO)CCO)cc1,-75.3
15,Cc1c(NS(=O)(=O)c2ccc(Cl)c(C(=O)OC(C)C(=O)NCc3ccco3)c2)c(=O)n(-c2ccccc2)n1C (centres unmarked),-77.5
16,Clc1ccc(-c2ccc(/C=N/Nc3nncc(-c4ccccc4)n3)o2)cc1,20.8
17,CC(C)[C@H]1CN=C2N(CCNC(=O)CCC3CCCCC3)[C@H](Cc3ccc(O)cc3)CN21,-40.2
18,CC(C)(C)C(=O)OCc1nc(-c2ccc(Cl)cc2)cs1,7.41
19,C/C(=N\OCC(=O)OC(C)C(=O)Nc1ccc(C(N)=O)cc1)c1ccc2c(c1)OCO2 (centres unmarked),9.34
20,CCCc1cc(=O)oc2cc(C)cc(OC(C)C(=O)NCc3ccncc3)c12 (centres unmarked),-69.5
21,CN(C)c1ccc(NC(=O)CN2CCC(C(=O)c3ccc(F)cc3)CC2)cc1,-32.1
22,Cc1ccc(C#CC[N+](C)(C)CC#Cc2ccccc2)cc1.[Br-],-75.9

row,Structure (SMILES),"hERG current change (%, negative = inhibition) at 10uM [%]"
1,O=C(c1nnc(Cc2ccc(Cl)cc2)o1)N1CCOCC1,10.7
2,CCOc1ccc(NC(=O)CN(C)C(=O)Cc2c(C)nc3ccccc3c2C)cc1OCC,-47
3,CCN1CCN(c2ccc(NC(=O)c3cccnc3)cc2Cl)CC1,-16.8
4,COc1ccccc1N1CCN(c2cnccn2)CC1,-2.25
5,CC1=C(C)CC(C(=O)NCCc2ccccc2)C(C(=O)O)C1 (centres unmarked),-10.8
6,COc1ccc(Cc2nnc(NS(C)(=O)=O)s2)cc1,3.9
7,Cc1ccc(NC(=O)c2cnccn2)cc1,15.8
8,CCC(C)[C@H](NC(=O)N1CC(=O)Nc2ccccc21)C(=O)N[C@H](C(=O)O)c1ccccc1 (some centres unmarked),7.19
9,c1ccc(Cc2noc(CN3CCCN(C4Cc5ccccc5C4)CC3)n2)cc1,-80
10,COC(=O)C1=CN(CCOC23CC4CC(CC(C4)C2)C3)C=C(C(=O)OC)C1c1ccsc1,10
11,Cc1occc1C(=O)NNC1=CC(=O)CC(C)(C)C1,13.3
12,Cc1nc2cc(-c3cccc(F)c3)nn2c(C)c1CCC(=O)NC(C)CCc1ccco1 (centres unmarked),-70.6
13,CC1(C(=O)N2CCC(CC3CC(c4ccc(Cl)cc4)=NO3)(C(=O)NCC3CCCCC3)CC2)CC1 (centres unmarked),-40.8
14,CCn1c(SCC(=O)NC2CCCC2)nnc1-c1cccnc1,5.55
15,CN(c1ccc(C(=O)N2CCCCC2)cc1)S(C)(=O)=O,10.6
16,Cc1ccc(C(C)(C)C)c(OCCN2CCCC2)c1,-19.5
17,OCCC1CN(Cc2nc(-c3ccc(F)cc3)cs2)CCN1CCc1ccccc1 (centres unmarked),-80.6
18,NC(=O)c1cc([N+](=O)[O-])ccc1NCc1cnccn1,-12.9
19,C=CCc1cc(C)ccc1OCCOCCN1CCN(C)CC1.O=C(O)C(=O)O,-10.7
20,CN1CCC(OC(=O)c2ccc(Br)cc2)CC1.Cl,-41.9
21,CC(C)C(=O)NCCc1nc(-c2ccccc2Cl)no1,16.1
22,Cn1c(CCN2CCCC2)nc2cc(NS(=O)(=O)c3ccc(Cl)cc3)ccc21,-84

row,Structure (SMILES),"hERG current change (%, negative = inhibition) at 10uM [%]"
1,O=C(NNC(=O)C1CCN(c2ncccn2)CC1)c1ccc(Cl)cc1,0.113
2,CCc1ccc(-c2cc(C)no2)cc1S(=O)(=O)N1CCN(c2ccccc2)CC1,3.41
3,Cl.Nn1cnnc1N/N=C/c1ccc(Cl)c([N+](=O)[O-])c1,-26.6
4,c1nc(NCC2(N3CCOCC3)CCCCC2)c2ccsc2n1,-73.3
5,CN1C2CCC1CC(OC(=O)c1ccc(Cl)cc1)(C(=O)O)C2.Cl (centres unmarked),1.82
6,O=C(c1ccc2nsnc2c1)N1CCN(c2ccc([N+](=O)[O-])cc2)CC1,-75.5
7,CCCNC(=O)c1ccc(CN2CCOCC2)cc1,8.4
8,CCCc1cc(=O)[nH]c(SCC(=O)Nc2nonc2C)n1,4.4
9,COc1ccc(C(=O)N/N=C/c2ccc(OC)c(COc3ccccc3)c2)cc1,-26.1
10,CC(C)(C)NC(=O)CSc1ncccc1-c1nc2ccccc2[nH]1,-4.73
11,Cc1ccc(Sc2ccc(NC(=O)CCl)cc2)c(C)c1,12.5
12,O=C(/C=C/c1ccccc1)NC1CC2CCC1C2 (centres unmarked),5.72
13,CCOc1ccc(C(=O)N2CCN(c3cccc(C)c3C)CC2)cc1,-79.9
14,O=S(=O)(Cc1ccccc1)NCCc1cccc(Cl)c1,-5.57
15,COCCNc1nc2c(c(=O)n(Cc3ccccc3F)c(=O)n2C)n1C,-15.8
16,CCCc1ccc(OCC(O)CN2CCN(c3ccccc3)CC2)cc1.Cl (centres unmarked),-46.5
17,CCn1c(-c2cc(OC)c(OC)c(OC)c2)n[nH]c1=S,12.1
18,COCCNC(=O)CCc1c(C)nc2c(c(C)nn2-c2ccc(C)c(C)c2)c1C,-3.85
19,CCCn1c(NCc2cccc(OC)c2O)nc2ccccc21,-18.1
20,Nc1c2c(nc3ccn(-c4ccccc4)c(=O)c13)CCCCC2,-58.8
